Holding throughout (experiment): DAPPL (digital affinity profiling via proximity ligation, sequencing); 10 mM Tris-HCl pH 7.5, 50 mM NaCl, 1 mM DTT, 4% glycerol, room temperature, 30 min; GST-TFs on glutathione beads, 16-mer random dsDNA library, 0.1% formaldehyde crosslink after washing; high values mean tight binding
Conditions in all cases: protein: recombinant; tags: N-terminal GST; dsDNA, one strand shown

In one assay the target is T1, GABPA (Homo sapiens, UniProt Q06546 1-454).
T1 sequence: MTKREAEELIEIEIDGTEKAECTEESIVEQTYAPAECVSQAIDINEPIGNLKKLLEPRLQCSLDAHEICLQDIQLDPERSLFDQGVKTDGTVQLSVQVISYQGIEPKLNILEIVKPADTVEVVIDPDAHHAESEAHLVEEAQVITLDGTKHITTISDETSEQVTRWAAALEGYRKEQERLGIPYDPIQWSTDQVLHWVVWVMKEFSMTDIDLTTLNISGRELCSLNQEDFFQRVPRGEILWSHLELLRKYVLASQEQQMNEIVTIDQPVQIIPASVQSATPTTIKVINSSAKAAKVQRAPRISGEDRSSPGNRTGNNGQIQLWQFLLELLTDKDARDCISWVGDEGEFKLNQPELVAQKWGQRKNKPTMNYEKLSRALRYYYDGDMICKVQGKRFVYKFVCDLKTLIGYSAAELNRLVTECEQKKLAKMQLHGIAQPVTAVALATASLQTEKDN
An outline of the steps:
(§1)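 Sequencing on an Illumina NextSeq500 followed washing, crosslinking with 0.1% formaldehyde, proximity ligation (BsaI/T4 ligase, 1 h, 37 °C) and PCR amplification of pools that had been incubated for 30 min at room temperature with 200 nmole of a random double-stranded 16-mer DNA library in Tris/NaCl/DTT/glycerol buffer. Each pool held DNA-barcoded human transcription factors, expressed in yeast as GST fusions and captured on glutathione beads, plus a tag-only sample. Binding signal is a hexamer's read frequency for a factor divided by its frequency in the tag-only sample.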

The target of the next assay is T2, ERG (Homo sapiens, UniProt P11308 1-479).
T2 sequence: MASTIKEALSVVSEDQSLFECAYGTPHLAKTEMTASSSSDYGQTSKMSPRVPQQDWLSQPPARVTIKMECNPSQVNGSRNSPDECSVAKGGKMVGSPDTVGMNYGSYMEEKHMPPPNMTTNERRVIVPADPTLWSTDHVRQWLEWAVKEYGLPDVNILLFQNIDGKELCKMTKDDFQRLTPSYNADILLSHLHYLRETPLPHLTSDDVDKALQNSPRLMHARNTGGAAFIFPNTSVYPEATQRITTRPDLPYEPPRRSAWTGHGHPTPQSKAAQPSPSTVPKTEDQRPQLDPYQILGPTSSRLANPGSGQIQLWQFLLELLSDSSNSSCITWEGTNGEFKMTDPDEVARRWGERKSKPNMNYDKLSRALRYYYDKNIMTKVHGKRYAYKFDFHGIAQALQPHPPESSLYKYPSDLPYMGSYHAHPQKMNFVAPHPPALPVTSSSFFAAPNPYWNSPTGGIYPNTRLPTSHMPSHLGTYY
A digest of the protocol: as §1

A further assay deals with ELF1 (Homo sapiens, UniProt P32519 1-619). An outline of the steps: as §1
Chain of ELF1 (P32519 whole entry): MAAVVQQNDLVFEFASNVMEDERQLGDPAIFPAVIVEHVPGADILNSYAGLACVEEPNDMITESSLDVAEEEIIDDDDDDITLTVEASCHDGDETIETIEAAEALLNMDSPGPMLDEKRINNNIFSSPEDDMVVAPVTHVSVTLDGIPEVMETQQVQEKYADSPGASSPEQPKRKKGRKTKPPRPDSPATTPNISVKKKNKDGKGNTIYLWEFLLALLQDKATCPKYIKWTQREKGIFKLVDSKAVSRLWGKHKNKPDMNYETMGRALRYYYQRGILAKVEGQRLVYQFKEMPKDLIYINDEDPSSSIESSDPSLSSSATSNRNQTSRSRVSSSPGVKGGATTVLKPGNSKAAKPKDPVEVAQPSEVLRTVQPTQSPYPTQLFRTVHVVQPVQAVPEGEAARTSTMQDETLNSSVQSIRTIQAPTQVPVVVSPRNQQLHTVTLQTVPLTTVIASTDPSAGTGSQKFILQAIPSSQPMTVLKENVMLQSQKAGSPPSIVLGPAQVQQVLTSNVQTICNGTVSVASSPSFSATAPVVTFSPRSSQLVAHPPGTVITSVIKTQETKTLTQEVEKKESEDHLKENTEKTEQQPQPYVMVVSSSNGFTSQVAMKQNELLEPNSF
The target of the next assay is T3, EHF (Homo sapiens, UniProt Q9NZC4 1-300).
T3 sequence: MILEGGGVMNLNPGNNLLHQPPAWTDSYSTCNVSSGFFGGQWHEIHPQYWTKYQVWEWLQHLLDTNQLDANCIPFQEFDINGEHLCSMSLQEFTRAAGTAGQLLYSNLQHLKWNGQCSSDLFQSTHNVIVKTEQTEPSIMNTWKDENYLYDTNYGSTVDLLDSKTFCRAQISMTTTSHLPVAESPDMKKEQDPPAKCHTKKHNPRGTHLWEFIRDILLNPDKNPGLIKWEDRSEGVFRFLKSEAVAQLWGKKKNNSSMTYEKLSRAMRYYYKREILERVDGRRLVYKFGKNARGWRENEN
A digest of the protocol: as §1

A further assay deals with T4, SPIC (Homo sapiens, UniProt Q8N5J4 1-248).
T4 sequence: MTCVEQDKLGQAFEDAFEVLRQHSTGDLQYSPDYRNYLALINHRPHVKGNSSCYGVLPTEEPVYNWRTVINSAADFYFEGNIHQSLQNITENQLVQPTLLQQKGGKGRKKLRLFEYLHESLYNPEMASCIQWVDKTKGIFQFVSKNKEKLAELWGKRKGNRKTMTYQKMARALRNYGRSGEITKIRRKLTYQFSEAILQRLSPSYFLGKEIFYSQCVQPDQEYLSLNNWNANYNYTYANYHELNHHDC
An outline of the steps: as §1

The next assay deals with ETV1 (Homo sapiens, UniProt P50549 1-477). An outline of the steps:
as §1

Another assay addresses T5, ERF (Homo sapiens, UniProt P50548 1-548).
T5 sequence: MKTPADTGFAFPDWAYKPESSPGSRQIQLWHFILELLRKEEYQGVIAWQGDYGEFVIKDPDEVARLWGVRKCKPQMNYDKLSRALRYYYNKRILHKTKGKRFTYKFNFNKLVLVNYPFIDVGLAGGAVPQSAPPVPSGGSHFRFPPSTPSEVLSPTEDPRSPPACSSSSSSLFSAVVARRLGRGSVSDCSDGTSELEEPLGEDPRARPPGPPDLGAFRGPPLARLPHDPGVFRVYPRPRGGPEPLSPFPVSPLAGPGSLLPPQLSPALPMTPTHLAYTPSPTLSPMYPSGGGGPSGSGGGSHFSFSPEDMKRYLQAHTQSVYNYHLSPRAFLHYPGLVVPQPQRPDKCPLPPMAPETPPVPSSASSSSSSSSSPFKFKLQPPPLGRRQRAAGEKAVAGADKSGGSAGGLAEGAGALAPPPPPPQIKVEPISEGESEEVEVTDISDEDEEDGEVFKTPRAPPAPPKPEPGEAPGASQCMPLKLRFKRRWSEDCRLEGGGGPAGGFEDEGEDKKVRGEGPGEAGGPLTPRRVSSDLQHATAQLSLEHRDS
An outline of the steps:
as §1

The target in another assay is T6, ETV3L (Homo sapiens, UniProt Q6ZN32 1-361).
T6 sequence: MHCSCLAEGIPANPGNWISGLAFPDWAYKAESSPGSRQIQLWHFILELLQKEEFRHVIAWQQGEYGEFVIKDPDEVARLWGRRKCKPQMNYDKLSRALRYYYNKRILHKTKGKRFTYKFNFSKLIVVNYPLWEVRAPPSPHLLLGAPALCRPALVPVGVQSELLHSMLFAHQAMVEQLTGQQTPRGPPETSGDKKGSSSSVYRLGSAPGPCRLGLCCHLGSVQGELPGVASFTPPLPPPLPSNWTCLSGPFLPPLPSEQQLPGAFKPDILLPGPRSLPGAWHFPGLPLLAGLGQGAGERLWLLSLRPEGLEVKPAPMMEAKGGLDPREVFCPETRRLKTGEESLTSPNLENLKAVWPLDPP
A digest of the protocol: as §1

The next assay deals with T7, ETS2 (Homo sapiens, UniProt P15036 1-469).
T7 sequence: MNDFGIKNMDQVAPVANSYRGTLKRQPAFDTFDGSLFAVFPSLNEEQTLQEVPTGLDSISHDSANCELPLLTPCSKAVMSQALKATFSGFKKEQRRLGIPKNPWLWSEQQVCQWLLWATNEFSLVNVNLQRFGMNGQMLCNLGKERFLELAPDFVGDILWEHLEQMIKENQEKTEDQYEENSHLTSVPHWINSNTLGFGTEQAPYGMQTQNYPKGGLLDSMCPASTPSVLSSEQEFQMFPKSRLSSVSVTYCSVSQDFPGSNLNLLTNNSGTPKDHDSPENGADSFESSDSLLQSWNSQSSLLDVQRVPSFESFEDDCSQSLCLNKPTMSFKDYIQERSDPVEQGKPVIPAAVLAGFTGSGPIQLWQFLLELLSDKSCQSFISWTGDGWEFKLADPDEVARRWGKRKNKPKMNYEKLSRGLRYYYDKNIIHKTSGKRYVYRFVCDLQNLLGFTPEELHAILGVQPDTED
A digest of the protocol: as §1

In the next assay the target is T8, ETV7 (Homo sapiens, UniProt Q9Y603 1-341).
T8 sequence: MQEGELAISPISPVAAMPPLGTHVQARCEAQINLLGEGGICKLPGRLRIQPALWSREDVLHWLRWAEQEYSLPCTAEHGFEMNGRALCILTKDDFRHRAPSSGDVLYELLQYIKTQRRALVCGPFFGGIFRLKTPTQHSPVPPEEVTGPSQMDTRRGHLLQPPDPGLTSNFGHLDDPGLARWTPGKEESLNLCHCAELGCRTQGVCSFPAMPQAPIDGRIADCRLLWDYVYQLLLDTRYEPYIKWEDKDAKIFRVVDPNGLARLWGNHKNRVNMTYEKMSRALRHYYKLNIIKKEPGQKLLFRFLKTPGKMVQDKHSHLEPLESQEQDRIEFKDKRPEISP
A digest of the protocol:
as §1

Chain of ETV1 (P50549 whole entry): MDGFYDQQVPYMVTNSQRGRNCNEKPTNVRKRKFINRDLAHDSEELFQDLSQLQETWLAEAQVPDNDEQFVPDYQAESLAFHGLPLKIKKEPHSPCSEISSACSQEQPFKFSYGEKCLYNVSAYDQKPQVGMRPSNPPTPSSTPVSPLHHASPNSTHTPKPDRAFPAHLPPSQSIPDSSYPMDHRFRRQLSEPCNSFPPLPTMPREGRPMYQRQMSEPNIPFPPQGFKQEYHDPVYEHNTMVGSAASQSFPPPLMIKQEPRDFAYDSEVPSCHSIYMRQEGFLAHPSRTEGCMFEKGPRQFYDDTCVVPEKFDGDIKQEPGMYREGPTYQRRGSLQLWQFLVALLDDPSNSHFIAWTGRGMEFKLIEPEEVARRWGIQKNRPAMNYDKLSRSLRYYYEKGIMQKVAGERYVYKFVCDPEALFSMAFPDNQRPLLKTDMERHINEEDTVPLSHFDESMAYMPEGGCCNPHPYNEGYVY

With TAGACT, the binding signal was 1.02 fold enrichment (6-mer frequency, TF over GST control) in the assay with GABPA; 1.05 fold enrichment (6-mer frequency, TF over GST control) with ERG; 1.09 fold enrichment (6-mer frequency, TF over GST control) in the assay with ELF1; 1.04 fold enrichment (6-mer frequency, TF over GST control) with EHF; 1.03 fold enrichment (6-mer frequency, TF over GST control) in the assay with SPIC; 1.02 fold enrichment (6-mer frequency, TF over GST control) with ETV1. Besides, the binding signal with ERF is 1.07 fold enrichment (6-mer frequency, TF over GST control); in the assay with ETV3L, 1 fold enrichment (6-mer frequency, TF over GST control); with ETS2, 1.02 fold enrichment (6-mer frequency, TF over GST control); with ETV7 it was 1.05 fold enrichment (6-mer frequency, TF over GST control).

Values taken from publication PMC7862700, “An all-to-all approach to the identification of sequence-specific readers for epigenetic DNA modifications on cytosine”.
